From PubChem BioAssay (NCI) come the findings set out here.

Among the test systems are SR leukemia; RPMI-8226 leukemia; OVCAR-8 ovarian; OVCAR-5 ovarian; OVCAR-4 ovarian; SK-OV-3 ovarian; IGROV1 ovarian; OVCAR-3 ovarian; HS 578T breast; NCI/ADR-RES ovarian; T-47D breast; BT-549 breast; MDA-MB-435 melanoma; SW-620 colon; MCF7 breast; HCT-116 colon; HCC-2998 colon; KM12 colon; MDA-MB-468 breast.
What all share (assay): NCI-60 one-dose screen, 48 h (100 = growth as untreated, 0 = no growth, -100 = all killed)
Common to all, as to conditions: 10 µM unless noted

This is part of a sample that, as a whole, favours compounds with a hit. Of some 83,000 tested, about 20% had one in any assay.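 Negative percent growth values reflect cell death: -40 means 40% of the cells present at the start died, and -100 means all died.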 A number with no mark means an inactive call. Activity calls are given as the source filed them. The calls were made as follows: active = growth percent below 10; inactive = the rest.

With `Nc1nc(C(F)(F)F)cs1`, the growth is 101% in the test with SR leukemia; 115% in the test on RPMI-8226 leukemia; 105% with OVCAR-8 ovarian; 113% in the test on OVCAR-5 ovarian; 108% with OVCAR-4 ovarian; 101% in the test on SK-OV-3 ovarian. Also, the growth is 107% in the test with IGROV1 ovarian; 108% in the test on OVCAR-3 ovarian; 109% in the test on HS 578T breast; 104% in the test on NCI/ADR-RES ovarian; 99.4% in the test on T-47D breast; 114% with BT-549 breast. The growth with MDA-MB-435 melanoma was 100%; in the test on SW-620 colon it was 104%; in the test with MCF7 breast it was 93.2%; in the test with HCT-116 colon, 111%; in the test with HCC-2998 colon it was 105%; in the test on KM12 colon it was 100%. The growth with MDA-MB-468 breast is 101%.

Turning to `COc1ccc(/C=C/c2nc3ccccc3n3c(-c4ccc(Cl)cc4)nnc23)cc1`, the growth in the test with SR leukemia was 60.1%; with RPMI-8226 leukemia, 81.4%; in the test with OVCAR-8 ovarian, 92.7%; in the test with OVCAR-5 ovarian, 102%; in the test on OVCAR-4 ovarian, 81%; in the test with SK-OV-3 ovarian, 98.4%. The growth is 66.8% with IGROV1 ovarian; 99% with OVCAR-3 ovarian; 96.2% in the test on HS 578T breast; 94.4% with NCI/ADR-RES ovarian; 80.6% with T-47D breast; 114% in the test with BT-549 breast. Moreover, the growth in the test with MDA-MB-435 melanoma was 96.1%; in the test on SW-620 colon it was 99.2%; in the test with MCF7 breast it was 73.1%; in the test on HCT-116 colon, 88.3%; in the test with HCC-2998 colon it was 110%; with KM12 colon it was 93.1%. In the test with MDA-MB-468 breast, the growth was 106%.

As for `CC1CN(c2oc(-c3ccc([N+](=O)[O-])cc3)nc2C#N)CC(C)O1` (centres undefined), the growth with SR leukemia was 83.3%; with RPMI-8226 leukemia, 101%; in the test with OVCAR-8 ovarian it was 103%; with OVCAR-5 ovarian it was 107%; in the test on OVCAR-4 ovarian, 102%; in the test with SK-OV-3 ovarian, 110%. Also, the growth was 103% in the test with IGROV1 ovarian; 110% with OVCAR-3 ovarian; 94.4% in the test on HS 578T breast; 95.4% in the test on NCI/ADR-RES ovarian; 97.4% with T-47D breast; 107% in the test with BT-549 breast. Further, the growth in the test on MDA-MB-435 melanoma was 100%; in the test with SW-620 colon, 102%; in the test with MCF7 breast it was 88.4%; in the test on HCT-116 colon it was 108%; in the test with HCC-2998 colon, 101%; in the test on KM12 colon it was 103%. The growth in the test with MDA-MB-468 breast is 125%.

As for `CCCCCCCCc1ccc(C(=O)Nc2cccc(P(=O)(O)O)c2)cc1`, the growth is 87.7% with SR leukemia; 96.4% in the test with RPMI-8226 leukemia; 99.7% with OVCAR-8 ovarian; 116% with OVCAR-5 ovarian; 111% in the test on OVCAR-4 ovarian; 112% with SK-OV-3 ovarian. For the same compound, the growth was 108% in the test with IGROV1 ovarian; 106% in the test on OVCAR-3 ovarian; 102% with HS 578T breast; 101% in the test with NCI/ADR-RES ovarian; 125% in the test on T-47D breast; 110% in the test with BT-549 breast. The growth is 103% with MDA-MB-435 melanoma; 100% in the test with SW-620 colon; 91.8% in the test on MCF7 breast; 94.3% in the test with HCT-116 colon; 114% with HCC-2998 colon; 103% in the test with KM12 colon. In addition, the growth in the test with MDA-MB-468 breast was 88.7%.

Consider `Cn1cc(-c2nc(N)nnc2-c2c[nH]c3ccc(F)cc23)c2cccnc21`, for which the growth was 17.8% with SR leukemia; 44.7% in the test on RPMI-8226 leukemia; 50.3% with OVCAR-8 ovarian; 80.2% in the test on OVCAR-5 ovarian; 70.7% in the test on OVCAR-4 ovarian; 41.3% in the test with SK-OV-3 ovarian. For the same compound, the growth in the test on IGROV1 ovarian was 22.3%; with OVCAR-3 ovarian it was 60.7%; with HS 578T breast, 15.1%; with NCI/ADR-RES ovarian, 52.1%; with T-47D breast, 19.4%; with BT-549 breast it was 38%. The growth was 49.6% in the test on MDA-MB-435 melanoma; 46.7% in the test on SW-620 colon; 21.2% in the test on MCF7 breast; 43.2% in the test on HCT-116 colon; 72.8% with HCC-2998 colon; 60.9% in the test with KM12 colon. The growth with MDA-MB-468 breast is 7.74% (active).

On to `CC1(c2cc3cc(Cl)ccc3oc2=O)NC(=O)c2c(/C=C/C(=O)OC3CC4CCC3(C)C4(C)C)cccc2N1` (centres undefined), for which the growth was 42.2% in the test on SR leukemia; 22% in the test on RPMI-8226 leukemia; 70.4% in the test with OVCAR-8 ovarian; 80.6% in the test on OVCAR-5 ovarian; 54.4% with OVCAR-4 ovarian; 66.1% with SK-OV-3 ovarian. Also, the growth is 76.1% in the test with IGROV1 ovarian; 69% in the test on OVCAR-3 ovarian; 72.8% with HS 578T breast; 64% in the test with NCI/ADR-RES ovarian; 24.4% in the test on T-47D breast; 59.3% in the test on BT-549 breast. For the same compound, the growth in the test with MDA-MB-435 melanoma was 81%; in the test on SW-620 colon it was 73%; in the test on MCF7 breast, 37.4%; in the test with HCT-116 colon, 40.4%; in the test on HCC-2998 colon it was 82.6%; with KM12 colon, 64.8%. In addition, in the test on MDA-MB-468 breast, the growth was -6.79% (active).
